# Shown is part of a subset that was picked to be rich in hits.
# RmlCD inh 1536 – inhibitors of Mycobacterium tuberculosis RmlC and RmlD coupled enzymes; P9WH09+P9WH11; RmlC+RmlD coupled enzyme assay, percent inhibition; primary screen in compound mixtures; inhibition, % at 3.6 µM; 160,000 tested, 0.03% active; AID 1533; in the data active = inhibition mostly above about 34%, no sharp cut-off
# Target sequence (P9WH09 whole entry, looked up): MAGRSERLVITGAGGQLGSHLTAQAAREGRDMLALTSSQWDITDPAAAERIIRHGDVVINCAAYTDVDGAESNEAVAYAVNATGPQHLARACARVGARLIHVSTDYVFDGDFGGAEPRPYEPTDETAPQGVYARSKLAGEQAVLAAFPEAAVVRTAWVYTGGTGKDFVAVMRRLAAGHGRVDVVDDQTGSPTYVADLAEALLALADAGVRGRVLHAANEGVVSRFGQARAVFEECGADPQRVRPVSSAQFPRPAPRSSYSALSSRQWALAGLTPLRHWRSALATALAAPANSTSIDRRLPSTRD
# Target sequence (P9WH11 whole entry, looked up): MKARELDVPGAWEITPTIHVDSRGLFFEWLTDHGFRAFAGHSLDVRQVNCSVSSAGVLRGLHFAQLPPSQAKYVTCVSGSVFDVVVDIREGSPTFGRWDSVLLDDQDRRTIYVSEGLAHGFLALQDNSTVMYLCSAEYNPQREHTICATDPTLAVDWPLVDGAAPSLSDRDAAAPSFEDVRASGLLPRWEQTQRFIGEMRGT
# YopH inh – YopH (Yersinia) phosphatase inhibition | AID 898 | 140,000 tested, 0.16% active | fluorescence Ex485/Em525 | inhibition, % (no concentration beside the values); in the data active = inhibition above about 50%
# Active calls of the source: *; / = no result given.
SMILES,RmlCD inh 1536,YopH inh
CCN1CCN(CCCOc2ccccc2-c2ccccc2)CC1,7,/
CCOC(=O)C1=C(C)NC2(O)c3ccccc3C(=O)C12O (configuration not stated),10,68*
COc1c(OC2OC(C(=O)O)C(O)C(O)C2O)cc(O)c2c(=O)cc(-c3ccccc3)oc12 (configuration not stated),/,-48
COc1ccc(CN2C(=O)c3ccccc3C(/C=N/OCc3ccc(Cl)cc3)C2=O)cc1 (configuration not stated),7,-6
CCCCC(=O)NS(=O)(=O)c1ccc(N=NN2CCCCC2)cc1,/,-44
COc1ccc2cc(-c3cc(C(=O)OCC(=O)NC4CCS(=O)(=O)C4)c4ccccc4n3)ccc2c1 (configuration not stated),-8,97*
NC(=O)c1ccc(N=Cc2ccc([N+](=O)[O-])s2)cc1,/,92*
COc1ccc(N2CSC3=C(C#N)C(c4cc(OC)ccc4OC)CC(=O)N3C2)c(OC)c1 (configuration not stated),9,69*
COC(=O)c1sccc1NC(=O)c1c(C)c(-c2cccc(Cl)c2)nc2ccccc12,6,-8
CCOc1ccccc1N1CSC2=C(C#N)C(c3c(OC)ccc4ccccc34)CC(=O)N2C1 (configuration not stated),/,90*
CC(=O)Nc1nonc1-c1nc2ccccc2n1CCC(C)C,-12,-39
Cc1ccc(C(OCC(O)CNC(C)c2ccccc2)c2ccccc2)cc1 (configuration not stated),-4,/
CCN1CCN(CCCOc2ccc(-c3ccccc3)cc2)CC1,-5,55*
CCOc1ccc(-c2nnc3ccc(SCC(=O)Nc4nc5ccc(C)cc5s4)nn23)cc1,8,-7
COCCCn1cn[nH]c1=S,9,/
Nc1cc2nsnc2cc1Br,-4,100*
CN(C)/C=N/NC(=O)c1ccccc1,-11,/
CNC(=O)c1cc2c(s1)-c1ccccc1CC2,57*,/
CC(=O)Nc1ccc(NC2=C(Cl)C(=O)c3ccccc3C2=O)cc1,14,/
Cc1cccc(C)c1NC(=O)Cn1nnc(-c2ccc(CN3CCC(C)CC3)cc2)n1,-7,/
COc1ccc(N2CSC3=C(C#N)C(c4cc(OC)c(OC)cc4OC)CC(=O)N3C2)c(OC)c1 (configuration not stated),/,42
OCC(CO)(CO)N=Cc1c(O)ccc2ccccc12,-6,-39
COC(=O)Cc1cnc(NC(=O)C2C3CCC(C3)C2C(=O)O)s1 (configuration not stated),-4,51*
COC(=O)c1c(C)oc(C)c1S(=O)(=O)N1CCCCC1,-4,/
CCC(C)(C)C1CCc2[nH]nc(C(=O)NN)c2C1 (configuration not stated),15,/
SMILES,RmlCD inh 1536,YopH inh
COC(CNC(=O)c1coc2nc3ccccc3nc12)OC,74*,/
CCN(CC)CCCNC(=O)Cc1c(C(=O)O)n(C)c2ccccc12,26,52*
Cc1ccc2cc(CN(CCCN3CCOCC3)C(c3nnnn3Cc3ccco3)C(C)C)c(=O)[nH]c2c1C (configuration not stated),/,-10
CCCn1c(=O)c(C(=O)OCC)c(O)c2cc(Br)ccc21,11,/
Cc1ccc2c(c1)CCCN2N=O,-6,-21
CCC(=O)N1Cc2ccccc2-c2ccccc2C1=O,/,52*
O=C(O)c1csc(Cc2ccccc2)n1,6,/
COc1cc(CCC(=O)OCc2nnc(-c3ccccc3)o2)cc(OC)c1OC,/,-30
COc1ccccc1-c1c(C)oc2c(CN3CCN(CCO)CC3)c(O)ccc2c1=O,56*,-37
CN1C(=O)CC2(CC(=O)N(Cc3ccccc3)C2)C1=O (configuration not stated),/,-26
CC(C)(C)c1cc(C(=O)Nc2ccccc2)ccn1,3,-39
CCOc1c2ccc(C(=O)N[C@H](C)C3CCCCC3)cc2nn1CCOC,/,-21
COc1cccc(NC(=O)C(NC2CCCC2)c2ccccc2)c1 (configuration not stated),-3,-92
O=C(NNC(=S)Nc1ccccc1)c1ccccc1[N+](=O)[O-],2,/
CN1C(=O)C(Cc2cccc3ccccc23)C(=O)N(C)C1=O,-8,55*
Cn1c(N)c(C(=O)COC(=O)COc2ccc(C#N)cc2)c(=O)n(C)c1=O,-1,/
CCCCC1=CC2=CC(=O)C(C)(OC(=O)CC)C(=O)C2=CN1Cc1ccc2c(c1)OCO2 (configuration not stated),18,/
Fc1ccc(-c2nc3ccccc3[nH]2)cc1,10,/
COCCNc1nc(Cl)c(C#N)s1,-12,/
COc1ccc(NC(=O)CSc2nnc(Cc3ccccc3)o2)c(OC)c1,/,-20
CCOC(=O)c1sc(NC(=O)CCCCl)nc1C,5,-30
COc1ccc(CCN2C(=O)c3ccncc3C2=O)cc1OC,22,51*
Cc1ccc(CCNC(=O)C2CCN(S(=O)(=O)N3CCC4(CC3)OCCO4)CC2)cc1,/,-19
CCc1ccc(C2CC(=O)N3CN(c4ccccc4)CSC3=C2C#N)cc1 (configuration not stated),7,-21
N#Cc1nc(-c2cccs2)oc1NCCCN1CCOCC1,0,51*
SMILES,RmlCD inh 1536,YopH inh
Cc1[nH]n(-c2ccc(C(=O)O)cc2)c(=O)c1CCO,-8,/
CCCC(=O)N1CCN(c2ccc(NC(=O)c3ccccc3)cc2)CC1,/,-44
Cc1ccc(NC(=S)N/N=C/c2ccc([N+](=O)[O-])s2)cc1,-8,-23
Cc1cc(C)cc(N=Cc2ccc([N+](=O)[O-])s2)c1,34,86*
O=C1c2cccnc2C(=O)N1Cc1ccccc1,2,-41
CCSc1nnc(NC(=O)C2CCN(S(=O)(=O)c3ccccc3C(F)(F)F)CC2)s1,5,-11
Cc1nc2c(c(=O)n1CCC1=CCCCC1)c1nc3ccccc3nc1n2/N=C/c1ccccc1,34*,-11
N#Cc1nc(-c2ccc(OCc3ccccc3)cc2)oc1N1CCC(C(N)=O)CC1,41,4
CNC(=O)COC(=O)c1cc(-c2ccco2)nc2ccccc12,37*,/
O=C1Cc2ccccc2C(=O)N1CCc1ccccc1,8,100*
COc1ccccc1-c1c(C)oc2c(CN3CCN(C)CC3)c(O)ccc2c1=O,/,-36
